The full list was thinned out, with hits kept by preference.
mHTT-CaM PPI inh – mHTT-calmodulin interaction abrogation; P42858; AlphaScreen His-mHTT/GST-CaM binding, luminescence; inhibition, % at 15 µM; 190,000 tested, 3.6% active; AID 1671202
Pf apPOL block – Pf-apPOL DNA polymerase inhibition | Recombinant Pf-apPOL, molecular beacon fluorescence, 1.5 h | inhibition, % at 10 µM | 210,000 tested, 0.25% active | AID 1794808
Large screens that a line does not name were inactive. Cut-off read from the data, not from the text of the source: active = inhibition above about 50%; inactive = the rest.

OC(C#CC(O)(c1ccccc1)c1ccccc1)(c1ccccc1)c1ccccc1	none (no result: mHTT-CaM PPI inh)
Cc1nc2cc(N3CC(C(=O)NCc4ccc(OC(C)C)cc4)CC3=O)ccc2o1 (stereo unspecified)	mHTT-CaM PPI inh 100
O=C1NN(c2ccc(Cl)c(Cl)c2)C(=O)/C1=C/c1ccc(-c2ccccc2C(=O)O)o1	mHTT-CaM PPI inh 51
O=C(Nc1ccccc1)C1CC(=O)N(CCc2c[nH]c3ccc(Cl)cc23)C1 (stereo unspecified)	none
Cc1cccc(COC[C@H](Cc2ccccc2)N2CCN(C(=O)c3ccc(C(F)(F)F)cc3)CCC2=O)c1	mHTT-CaM PPI inh 98.6
COc1ccccc1-n1cc(-c2ccccc2)nc1SCC(=O)Nc1ccc(F)cc1	mHTT-CaM PPI inh 57
N#Cc1ccc(C(=O)Nc2nnc3ccccn23)cc1	none
O=C1/C(=C/c2c(Cl)ccc([N+](=O)[O-])c2Cl)Sc2ccccc21	mHTT-CaM PPI inh 67
O=C(NCc1ccncc1)c1ccc(-c2cccc(C(F)(F)F)c2)s1	none
Brc1ccc2c(c1)OCCOCCOc1ccc(Br)cc1OCCO2	none
O=C(c1ccccc1Cl)N1CCc2c(nc3cc(-c4ccccc4)[nH]n3c2=O)C1	none
Cc1ccc(NC(=O)CSc2cn(CCNC(=O)c3ccccc3F)c3ccccc23)c(C)c1	none
Cc1ccc(-c2nc(C=Nc3ccccn3)c(O)o2)cc1	none
Cc1cc(/C=C2\NC(=O)N(Cc3ccc(Cl)cc3)C2=O)c(C)n1-c1ccc(C#N)cc1	mHTT-CaM PPI inh 51.0
Cc1ccccc1OCc1nc(C#N)c(NCCCn2ccnc2)o1	none
COc1cccc(S(=O)(=O)N2CCC3(C2)Nc2cccnc2NC3=NC(C)(C)C)c1 (stereo unspecified)	none
Cc1ccc(C(=O)Nc2ccc3c(c2)Sc2ncccc2C(=O)N3C)cc1	none
O=C(NCc1ccccc1)c1cc2cn(C3CC3)cc2s1	none
COc1ccc(-c2coc3c4c(ccc3c2=O)OCN(C2CCCCC2)C4)cc1	none
COc1cccc(-c2nc(-c3ccsc3)c(-c3ccccc3)[nH]2)c1OC	none
CC(C)C1C(=O)N(Cc2cn(CCC3OCCCO3)nn2)CCS(=O)(=O)N1Cc1ccc(-c2ccncc2)cc1 (stereo unspecified)	none
Cc1nn(CCCC(=O)Nc2cc(Oc3ccc(F)cc3F)cc([N+](=O)[O-])c2)c(C)c1[N+](=O)[O-]	mHTT-CaM PPI inh 80
O=C(Cn1cnc([N+](=O)[O-])n1)Nc1cc(Oc2ccc(F)cc2)cc([N+](=O)[O-])c1	none
COc1ccc(Cl)cc1Nc1nc(-c2sc(N)nc2C)cs1	mHTT-CaM PPI inh 81.6
Cc1ccc(C)c(C(C)Sc2ncccc2C(=O)O)c1 (stereo unspecified)	none (no result: mHTT-CaM PPI inh)
O=[N+]([O-])c1ccc(N2CCN(Cc3ccccc3)CC2)cc1NC1CC1	none
CCOc1ccc2sc(C=NCc3ccc(F)cc3)c(O)c2c1	none
COCCCNC(=O)CC1CCN(C(=O)c2ccccc2)CC1	none
S=c1[nH]nc(-c2cc(-c3ccccc3)n[nH]2)n1/N=C/C=C/c1ccco1	mHTT-CaM PPI inh active (no result: Pf apPOL block)
Cc1cc(=O)n(CC(=O)Nc2cc(F)ccc2F)c(N2CCCC2)n1	none
CCC(=O)N1CCN(C(C(=O)N2CCc3ccccc3C2)C2CCCC2)CC1 (stereo unspecified)	none
Cc1cc(C2C(C#N)=C(N)N(c3cccnc3)C3=C2C(=O)CCC3)c(C)s1 (stereo unspecified)	none
O=C(c1cnn2cccnc12)N1CCCC2(C1)Nc1ccccc1NC2=NC1CCCC1 (stereo unspecified)	none
COc1ccc(Nc2cc(C)c3cc(C)ccc3n2)cc1	mHTT-CaM PPI inh 56
Cn1c2c(c(=O)n(C)c1=O)C(c1ccc([N+](=O)[O-])cc1)C1=C(N2)c2ccccc2C1=O (stereo unspecified)	none
COc1cc(C2C=C(c3ccc(Cl)cc3)Nc3ncnn32)cc(OC)c1OC (stereo unspecified)	mHTT-CaM PPI inh 76
O=C(O)C1Cc2c([nH]c3ccccc23)C(c2ccccc2Cl)N1 (stereo unspecified)	none
COc1ccc(CNC(=O)c2cnn3c(C)c(Cc4cc(C)ccc4C)c(C)nc23)cc1	none
COc1ccccc1CNC(=O)C1c2ccccc2CC(=O)N1Cc1ccccc1 (stereo unspecified)	mHTT-CaM PPI inh 99.8
CCOc1ccc(N2C(=O)CC(N3CCCC3)C2=O)cc1 (stereo unspecified)	none
C#CCSc1nnc(N)s1	none (no result: Pf apPOL block)
Clc1ccc(Nc2ncnc3c2nc2n3CCCCC2)cc1	none
COc1cccc(CC(=O)N2CCC(Nc3ncnc4c3CCC4)C2)c1 (stereo unspecified)	none
Oc1c(C=NCc2ccc(F)cc2)[nH]c2ccc(Br)c(Cl)c12	mHTT-CaM PPI inh 55
O=C(Cc1ccccc1)NC(c1ccccc1)c1ccc2cccnc2c1O (stereo unspecified)	mHTT-CaM PPI inh 100
CC1Oc2ccccc2C=C1C=C1SC(=S)NC1=O (stereo unspecified)	mHTT-CaM PPI inh 59
COc1ccc(C)cc1NC(=O)C1c2ccccc2C(=O)N2CCc3ccccc3C12 (stereo unspecified)	none
Cn1nc(COc2ccc(F)cc2)c2c1CCN(C(=O)Nc1ccc(F)c(Cl)c1)C2	mHTT-CaM PPI inh 54.7
Cc1c(C(=O)NC(C)(C)CO)cccc1[N+](=O)[O-]	none
CSC1=N/C(=C/c2ccc(Br)cc2)C(=O)S1	none
CC(C)C[C@@H](CN=[N+]=[N-])N1CCN(CCc2ccccc2)CCC1=O	mHTT-CaM PPI inh 71.0
COc1ccc(-c2cc3nc4c(c(=O)n3[nH]2)CN(C(=O)C(C)(C)C)CC4)cc1	none
O=C1CSC(c2cn(-c3ccccc3)nc2-c2cc3ccccc3oc2=O)N1CC1CCCO1 (stereo unspecified)	mHTT-CaM PPI inh 58
COc1ccc(CCN2C(=S)NC3c4cc([N+](=O)[O-])ccc4OC2(C)C3C)cc1OC (stereo unspecified)	mHTT-CaM PPI inh 60.6
CCOC(=O)C1CCN(C)CC1	none
NC(Cc1ccc([N+](=O)[O-])cc1)=NOC(=O)c1cccs1	none (no result: mHTT-CaM PPI inh)
Oc1ccccc1C=Nc1cccc(N=Cc2ccccc2O)c1	mHTT-CaM PPI inh 71
Cc1oc(C2CCN(C(=O)Cc3ccccc3F)CC2)nc1C(=O)N1CCCCC1	none
COc1ccccc1N1CCN(C(=O)c2ccc(C)cc2)CC1	none
O=C(c1ccc2c(c1)nc1n2CCCCC1)N1CCN(c2ccccc2)CC1	none
Cc1cc(C)c(-c2[nH]ncc2-c2nc3ccccc3s2)c(O)c1	mHTT-CaM PPI inh 86
c1coc(CSc2ccc(-n3cnnn3)cc2)c1	none (no result: Pf apPOL block)
Clc1cccc(CNc2cc3c(cc2Br)OCCO3)c1	mHTT-CaM PPI inh 88
COCOCCn1cc(CN2CCS(=O)(=O)N(Cc3ccc(-c4ccc(C)cc4)cc3)C(CC(C)C)C2=O)nn1 (stereo unspecified)	none
Cc1nc(Nc2ccc(NC(=O)C(C)C)cc2)cc(-n2ccnc2)n1	none
N#Cc1nc(COc2ccccc2Cl)oc1NCCCn1ccnc1	mHTT-CaM PPI inh 100.0
CCN1c2cc(F)ccc2C(=O)NC12CCN(C(=O)c1ccc(C)cc1)CC2	none
CC(C)NC(=O)C1CN(C(=O)C(C)C)CC1c1cccc(F)c1 (stereo unspecified)	none
CC(C)CN(CC(C)C)C(=O)C1CC2CCC1C2 (stereo unspecified)	none
O=[N+]([O-])c1ccc(SCc2ccco2)c2cccnc12	mHTT-CaM PPI inh 100
COc1cccc(NC(=O)Cn2c(-c3ccccc3F)nc3ccccc3c2=O)c1	none
COc1cccc(CCNC(=O)C(=O)Nc2ccc(C)c(Cl)c2)c1	none
CCCCNC(=O)C1CC(=O)N(CCc2c[nH]c3ccc(Cl)cc23)C1 (stereo unspecified)	none
CCc1ccc(CN2C(=O)CCC2(C)C(=O)NC2CCCCCCC2)cc1 (stereo unspecified)	none

Screening data deposited in PubChem by University of Kansas High Throughput Screening Laboratory.
